PubChem BioAssay (NCI)
About 83,000 compounds went through this panel and 20% of them were active in at least one assay; those are over-represented in the sample as a whole.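 Single-dose data. Exposure time 48 hours. Values below 10 considered active.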 Calls of active or inactive are those of the source.

Tests used:
Experiment in all cases: NCI-60 one-dose screen, 48 h (100 = growth as untreated, 0 = no growth, -100 = all killed)
Conditions in all cases: 10 µM unless noted
[1] = tested on: DU-145 prostate
[2] = tested on: K-562 leukemia
[3] = tested on: MALME-3M melanoma
[4] = tested on: MDA-MB-231 breast
[5] = tested on: RXF 393 renal
[6] = tested on: SF-268 CNS
[7] = tested on: SF-295 CNS
[8] = tested on: SF-539 CNS
[9] = tested on: UACC-257 melanoma
[10] = tested on: M14 melanoma

Measured: growth

CC(=O)O[C@H](C[C@H](C(C)C)N(C)C(=O)[C@@H](NC(=O)[C@H]1CCCCN1C)C(C)(C)C)c1nc(C(=O)N[C@@H](Cc2ccccc2)C[C@H](C)C(=O)O)cs1
inactive: [3] 66.7% | [5] 39.5% | [6] 24.1% | [9] 47%
active: [1] 0.642% | [2] 5.51% | [4] 6.25% | [7] -0.638% | [8] -10.9% | [10] 3.36%

CC[S][Hg][Cl]
inactive: [1] 103% | [2] 75.4% | [3] 118% | [4] 114% | [5] 124% | [6] 103% | [7] 112% | [8] 105% | [9] 97.3% | [10] 106%

C=CC[Se]C(=O)c1ccccc1OC(C)=O
active: [1] 1.76% | [4] -25.5% | [5] -21% | [7] -29.4% | [8] -82.4% | [9] 5.44% | [10] -6.78%
inactive: [2] 46.8% | [3] 30.9% | [6] 27.1%

COc1ccc(NC([Se])=NC23CC4CC(CC(C4)C2)C3)cc1
inactive: [2] 12.3% | [6] 38.5%
active: [1] 2.16% | [3] -18.5% | [4] -44.4% | [5] -41% | [7] -23.6% | [8] -6.89% | [9] -45.5% | [10] -6.57%

N#CCCNc1ccccc1
inactive: [1] 116% | [2] 98.3% | [3] 120% | [4] 111% | [5] 106% | [6] 97.7% | [7] 101% | [8] 98.1% | [9] 118% | [10] 112%

COC(=O)[C@@H](C)C[C@H](Cc1ccccc1)NC(=O)c1csc([C@@H](C[C@H](C(C)C)N(C)C(=O)[C@@H](NC(=O)[C@H]2CCCCN2C)C2CC2)OC(C)=O)n1
active: [1] 2.33% | [2] 9.03% | [7] 9.01% | [8] -0.629%
inactive: [3] 63.6% | [4] 23% | [5] 46.9% | [6] 32.8% | [9] 58.3% | [10] 10.8%

COc1ccc(C2=CC(c3ccc(OC)c(OC)c3)c3c(c4ccccc4oc3=O)O2)cc1OC (stereo not given)
inactive: [3] 75.3% | [4] 27.8% | [5] 33.2% | [6] 38.7% | [9] 66.9% | [10] 12.9%
active: [1] 9.25% | [2] 1.17% | [7] -54.4% | [8] -17.8%

O=C(Nc1ccncc1F)c1cn(CC2CC2)c2ccccc12
inactive: [1] 114% | [2] 95.7% | [3] 119% | [4] 109% | [5] 103% | [6] 105% | [7] 100% | [8] 110% | [9] 108% | [10] 108%

Nc1c(F)cc(-c2nc3cc(F)ccc3[se]2)cc1Br
inactive: [1] 98.8% | [2] 98.5% | [3] 87% | [4] 17.8% | [5] 74.8% | [6] 98.6% | [7] 74.5% | [8] 87.6% | [9] 85.4% | [10] 88%

COC(C(=O)[C@@H](O)[C@@H](C)O)[C@@H]1Cc2cc3cc(O[C@H]4C[C@@H](O[C@H]5C[C@@H](O)[C@H](O)C(C)O5)[C@H](O)C(C)O4)c(C)c(O)c3c(O)c2C(=O)[C@H]1O[C@H]1C[C@@H](O[C@H]2C[C@@H](O[C@H]3C[C@@H](O)[C@@H](O)C(C)O3)[C@@H](O)C(C)O2)[C@H](O)C(C)O1 (stereo not given in full)
active: [2] 9.59% | [3] -38.7% | [4] 3.75% | [5] -60.5% | [8] 1.03% | [9] -38.6% | [10] 8.68%
inactive: [1] 17.5% | [6] 24.4% | [7] 12.9%

CC[C@H](C)[C@H](NC(=O)C12CC(NC(C)=O)(C1)C2)C(=O)N(C)[C@H](C[C@@H](OC(C)=O)c1nc(C(=O)N[C@@H](Cc2ccccc2)C[C@H](C)C(=O)OC)cs1)C(C)C
active: [1] 0.412% | [8] 1.61% | [10] 2.48%
inactive: [2] 11.5% | [3] 51.8% | [4] 28.5% | [5] 43.9% | [6] 27.2% | [7] 18.7% | [9] 49.6%

CCCCCN(CCCCC)CC(O)c1cc(Cl)ccc1OC (stereo not given)
inactive: [1] 40.1% | [2] 14.8% | [3] 66.9% | [4] 18.8% | [5] 30.7% | [6] 42.3% | [7] 23.9% | [8] 53.2% | [9] 47.4% | [10] 23.1%

COC(=O)[C@H](Cc1ccccc1)NNC(=O)c1csc([C@@H](C[C@H](C(C)C)N(C)C(=O)[C@@H](NC(=O)[C@H]2CCCCN2C)C2CC2)OC(C)=O)n1
inactive: [3] 71% | [5] 76.4% | [6] 22.5% | [9] 58%
active: [1] 6.55% | [2] 1.75% | [4] 3.27% | [7] -5.26% | [8] -15.4% | [10] 2.43%
